# According to PubChem BioAssay:
# The source made the active and inactive calls.
# Experiments:
# [1] = binders of probe aFSTL3 on microarray, primary screen, stem cell growth factor project, biochemical, small-molecule microarray, fluorescence 635/667 (AID 1064); conditions: higher = more signal;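 also: measures binding of the biotinylated anti-FSTL3 antibody to printed compounds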
# [2] = binders from COS7 lysate, DM2A8 probe, primary screen, torsin A project, cell lysate, small-molecule microarray, fluorescence 635/667 (AID 1065); conditions: higher = more signal, COS7 lysate expressing mutant human TOR1A
# [3] = binders of probe aFGF2 on microarray, primary screen, stem cell growth factor project, biochemical, small-molecule microarray, fluorescence 635/667 (AID 1067); conditions: higher = more signal;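 also: measures binding of biotinylated aFGF2 protein to printed compounds on slides; z-score merges feature fluorescence and signal-to-noise across triplicate slides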
# [4] = binders of probe aFGF10 on microarray, primary screen, stem cell growth factor project, biochemical, small-molecule microarray, fluorescence 635/667 (AID 1071); conditions: higher = more signal;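 also: score merges 667 nm spot intensity and signal to noise from triplicate slides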
# [5] = molecular target: Neurogenic locus notch homolog protein 2 (Homo sapiens) (UniProt Q04721); test: Notch2 binders on small-molecule microarrays, primary screen, biochemical, small-molecule microarray, 635 nm fluorescence, stem cell growth factors (AID 1073); conditions: Notch2 binding, higher = more signal
# Sequence of Neurogenic locus notch homolog protein 2 (Homo sapiens) (Q04721 whole entry, looked up, canonical isoform): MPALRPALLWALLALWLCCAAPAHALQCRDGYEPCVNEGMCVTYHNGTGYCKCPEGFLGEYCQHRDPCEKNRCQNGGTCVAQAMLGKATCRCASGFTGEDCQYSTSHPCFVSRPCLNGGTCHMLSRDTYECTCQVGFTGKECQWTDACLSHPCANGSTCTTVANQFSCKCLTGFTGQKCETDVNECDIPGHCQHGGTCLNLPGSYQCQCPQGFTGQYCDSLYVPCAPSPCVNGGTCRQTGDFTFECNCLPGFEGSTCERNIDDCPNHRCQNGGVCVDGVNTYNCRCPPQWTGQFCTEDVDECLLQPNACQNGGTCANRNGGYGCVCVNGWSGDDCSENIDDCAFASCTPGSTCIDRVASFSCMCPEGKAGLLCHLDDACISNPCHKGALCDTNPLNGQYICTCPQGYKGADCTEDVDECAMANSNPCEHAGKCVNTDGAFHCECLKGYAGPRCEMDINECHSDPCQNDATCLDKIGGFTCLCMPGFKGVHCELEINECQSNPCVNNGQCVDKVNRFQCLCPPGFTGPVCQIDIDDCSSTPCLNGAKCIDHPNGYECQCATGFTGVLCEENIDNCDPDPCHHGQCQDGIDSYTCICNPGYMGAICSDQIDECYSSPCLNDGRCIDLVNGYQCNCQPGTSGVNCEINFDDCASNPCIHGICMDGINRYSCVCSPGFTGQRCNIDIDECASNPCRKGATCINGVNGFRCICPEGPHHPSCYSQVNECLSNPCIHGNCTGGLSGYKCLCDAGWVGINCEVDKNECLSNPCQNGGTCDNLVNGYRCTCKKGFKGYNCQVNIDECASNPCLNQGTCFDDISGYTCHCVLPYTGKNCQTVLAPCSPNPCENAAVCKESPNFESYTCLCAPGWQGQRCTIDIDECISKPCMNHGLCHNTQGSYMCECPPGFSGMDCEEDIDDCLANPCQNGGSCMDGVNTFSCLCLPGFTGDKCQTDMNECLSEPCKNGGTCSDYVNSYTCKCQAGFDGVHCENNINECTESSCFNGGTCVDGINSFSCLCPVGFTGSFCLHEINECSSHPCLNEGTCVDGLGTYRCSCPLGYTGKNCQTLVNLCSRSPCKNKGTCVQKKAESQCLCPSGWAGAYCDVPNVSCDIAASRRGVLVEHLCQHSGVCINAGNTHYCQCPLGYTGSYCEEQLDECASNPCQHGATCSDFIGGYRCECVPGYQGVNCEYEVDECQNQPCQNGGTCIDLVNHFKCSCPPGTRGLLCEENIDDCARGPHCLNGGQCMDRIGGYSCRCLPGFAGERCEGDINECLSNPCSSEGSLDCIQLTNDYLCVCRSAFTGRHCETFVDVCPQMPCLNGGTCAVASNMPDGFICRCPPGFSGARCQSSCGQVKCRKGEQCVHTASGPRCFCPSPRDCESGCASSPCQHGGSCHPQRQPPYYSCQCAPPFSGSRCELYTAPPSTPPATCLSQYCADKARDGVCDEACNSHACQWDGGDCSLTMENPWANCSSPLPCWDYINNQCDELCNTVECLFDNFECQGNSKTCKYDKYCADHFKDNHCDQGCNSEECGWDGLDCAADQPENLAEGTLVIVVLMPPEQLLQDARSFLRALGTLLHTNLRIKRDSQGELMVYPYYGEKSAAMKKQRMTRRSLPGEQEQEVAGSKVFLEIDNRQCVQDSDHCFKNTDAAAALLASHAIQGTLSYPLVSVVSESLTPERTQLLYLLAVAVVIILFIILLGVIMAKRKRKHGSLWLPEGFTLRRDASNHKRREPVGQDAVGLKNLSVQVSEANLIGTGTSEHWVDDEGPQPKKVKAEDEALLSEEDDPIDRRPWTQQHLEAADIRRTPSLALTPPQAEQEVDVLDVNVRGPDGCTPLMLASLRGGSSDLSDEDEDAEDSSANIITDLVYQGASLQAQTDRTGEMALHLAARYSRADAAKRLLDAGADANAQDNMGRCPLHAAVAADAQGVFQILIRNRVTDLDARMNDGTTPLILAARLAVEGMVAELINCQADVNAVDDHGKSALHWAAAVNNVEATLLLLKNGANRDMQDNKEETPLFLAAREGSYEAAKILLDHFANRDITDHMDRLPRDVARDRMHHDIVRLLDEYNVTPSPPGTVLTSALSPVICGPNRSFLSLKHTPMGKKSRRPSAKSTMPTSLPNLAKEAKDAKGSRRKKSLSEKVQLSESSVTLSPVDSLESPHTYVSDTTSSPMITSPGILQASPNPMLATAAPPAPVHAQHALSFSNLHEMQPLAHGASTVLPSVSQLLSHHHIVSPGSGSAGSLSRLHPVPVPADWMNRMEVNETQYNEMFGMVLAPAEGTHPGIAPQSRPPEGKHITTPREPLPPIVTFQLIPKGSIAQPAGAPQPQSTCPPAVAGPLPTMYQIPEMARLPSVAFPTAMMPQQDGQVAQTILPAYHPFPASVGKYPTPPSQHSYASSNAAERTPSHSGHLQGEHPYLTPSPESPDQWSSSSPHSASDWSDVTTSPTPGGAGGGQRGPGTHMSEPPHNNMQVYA
# [6] = molecular target: Pro-neuregulin-1, membrane-bound isoform (Homo sapiens) (UniProt Q02297); test: NRG1 binders on small-molecule microarrays, primary screen, psychiatric disease protein project, biochemical, small-molecule microarray, fluorescence 635/667 (AID 1075); conditions: NRG1 binding, 635 nm fluorescence, higher = more signal;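 also: score combines 667 nm spot fluorescence with signal to noise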
# Sequence of Pro-neuregulin-1, membrane-bound isoform (Homo sapiens) (Q02297 whole entry, looked up, the tested form may be a part, canonical isoform): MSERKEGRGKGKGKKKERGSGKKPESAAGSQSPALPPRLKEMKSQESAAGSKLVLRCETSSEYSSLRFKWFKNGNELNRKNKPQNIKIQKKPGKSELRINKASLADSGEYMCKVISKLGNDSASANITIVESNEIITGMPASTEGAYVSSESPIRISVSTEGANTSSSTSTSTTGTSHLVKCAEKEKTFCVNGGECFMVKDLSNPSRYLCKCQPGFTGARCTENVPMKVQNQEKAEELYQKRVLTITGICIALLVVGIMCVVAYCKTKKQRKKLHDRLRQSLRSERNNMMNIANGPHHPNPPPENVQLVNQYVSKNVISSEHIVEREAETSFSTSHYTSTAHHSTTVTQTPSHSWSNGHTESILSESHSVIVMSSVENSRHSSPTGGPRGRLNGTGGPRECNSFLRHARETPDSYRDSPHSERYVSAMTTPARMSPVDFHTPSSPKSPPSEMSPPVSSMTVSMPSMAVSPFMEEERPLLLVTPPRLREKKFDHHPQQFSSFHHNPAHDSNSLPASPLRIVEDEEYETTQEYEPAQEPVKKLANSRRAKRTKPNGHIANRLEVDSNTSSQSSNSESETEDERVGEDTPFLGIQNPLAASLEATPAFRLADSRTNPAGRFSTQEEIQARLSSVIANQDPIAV
# [7] = system: Neuregulin-1 EGF-like domain; test: binders of neuregulin-1 EGF-like domain, primary screen, biochemical, small-molecule microarray, 635 nm fluorescence (AID 1081); conditions: small-molecule microarray binding, higher = more signal;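 also: binding of the protein to compounds printed on small-molecule microarray slides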
# [8] = FRG1 promoter luciferase signal modulators, primary screen, FRG1 inhibition for FSHD, cell-based, C2C12 myotubes, firefly/Renilla luciferase, luminescence (AID 1084); conditions: higher = more signal, called active from +8 up or from −8 down
# [9] = binders of probe aFST on microarray, primary screen, stem cell growth factor project, biochemical, small-molecule microarray, fluorescence 635/667 (AID 1086); conditions: higher = more signal;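 also: score merges 667 nm fluorescence with signal-to-noise of each printed compound spot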
# [10] = binders of probe aHhip on microarray, primary screen, stem cell growth factor project, biochemical, small-molecule microarray, fluorescence 635/667 (AID 1087); conditions: higher = more signal;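 also: score merges spot fluorescence at 667nm with spot signal to noise ratio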
SMILES,composite z-score [1],composite z-score [2],composite z-score [3],composite z-score [4],composite z-score [5],composite z-score [6],composite z-score [7],z-score [8],composite z-score [9],composite z-score [10]
COC(=O)[C@@]1(CCS(=O)(=O)c2ccccc2)N=C(c2ccc(OCCCO)cc2)O[C@H]1c1ccccc1N=[N+]=[N-],-0.0367,0.35,-0.051,0.207,1.05,0.573,1.21,-2.34 (inactive),0.252,-0.0346
COC(=O)C1=CC(CCCO)=CC(C2CC2)N(Cc2cccc(OC(F)(F)F)c2)C=C1C(=O)OC (stereo not given),-0.207,-0.166,-0.0265,0.216,0.515,1.14,1.25,0.503 (inactive),0.497,-0.0645
NC(=O)NCC#Cc1ccc2c(c1)[C@]1(C(=O)N2)[C@H](C(=O)N2CCCCCCC2)[C@H]2C(=O)O[C@H](c3ccccc3)[C@H](c3ccccc3)N2[C@@H]1c1ccc(O)cc1,3.57,0.346,0.688,0.8,0.879,0.94,0.947,0.805 (inactive),2.99,2.75
COc1ccc([Si](C)(C)[C@H]2[C@H](CCn3cc([C@H](O)c4ccccc4)nn3)O[C@@]3(C(=O)N(C)c4c(Br)cc(C)cc43)[C@@H]2C)cc1,-0.0258,0.48,-0.113,-0.327,-0.442,0.218,0.881,-0.905 (inactive),-0.438,-0.0994
COc1ccc([Si](C)(C)[C@H]2[C@H](CCO)O[C@@]3(C(=O)N(Cc4ccccc4)c4ccc(N(C=O)c5ccccc5)cc43)[C@@H]2C)cc1,-0.317,0.242,-0.103,0.199,0.697,0.929,0.818,-0.919 (inactive),0.643,-0.0994
CCCCC(O)C1C=CC2C(=O)NC(=O)C2N1Nc1ccc(Cl)cc1Cl (stereo not given),0.439,-0.384,0.0127,0.612,0.866,1.3,1.09,0.0812 (inactive),0.691,-0.27
CC(C)C(=C=CC[C@@H](O)c1cccc(OCCO)c1)CCO,-0.226,0.17,-0.085,0.742,0.271,-0.163,0.364,-0.202 (inactive),0.321,0.0505
CC(=O)n1cc(C(O)C2C=CC3C(=O)N(c4ccccc4)C(=O)C3N2Nc2ccccc2F)c2ccccc21 (stereo not given),-0.146,0.25,-0.0757,-0.274,0.021,1.69,1.02,0.625 (inactive),-0.346,0.0505
NCCCC[C@@H]1NC(=O)[C@H]2C[C@@H](C(=O)NCc3ccc(F)cc3)[C@@H](c3cccc(OCCO)c3)N2C1=O,-0.261,0.357,-0.0262,0.527,0.772,1.09,1.33,-0.0673 (inactive),0.182,-0.0994
C=C(COC)/C(=C/C[C@H](OC(=O)c1ccncc1)c1ccc(OCCO)cc1)c1cc(C(=O)OC)ccc1OC,-0.139,-0.0024,0.0436,1.08,0.0841,0.358,1.03,-0.992 (inactive),1.42,0.113
C#CCN(C/C=C/c1ccccc1)[C@H](CO[Si](C)(C)C(C)(C)C)c1ccccc1,-0.0528,-0.0566,-0.0815,-0.284,-1.14,-0.267,-0.497,-1.27 (inactive),-0.363,-0.0994
COc1ccccc1CN1C(=O)c2ccccc2[C@@H](C(=O)NCCCN(C)C)[C@@H]1c1ccc(CO)cc1,-0.192,0.132,-0.161,0.461,-0.203,0.648,0.695,-3.53 (inactive),0.0644,-0.266
COCCOC(=O)N1C(=O)[C@@]2(c3ccccc31)[C@H](C(N)=O)[C@H]1C(=O)O[C@H](c3ccccc3)[C@H](c3ccccc3)N1[C@@H]2c1ccc(OCCO)cc1,-0.4,1.06,0.0445,0.257,0.995,1.59,1.21,0.341 (inactive),0.239,0.0854
CCN(CC)c1ccc(N2CC=CC34O[C@@H]5C=CCOC(=O)[C@@H]5[C@H]3C(=O)N(CCO)[C@@H]4C2=O)cc1 (stereo not given in full),0.73,-0.0324,-0.144,-1.03,-1.51,-0.0687,0.504,0.737 (inactive),-0.568,-0.353
C=CCOC(=O)[C@@H]1[C@H]2C(=O)O[C@H](c3ccccc3)[C@H](c3ccccc3)N2[C@H](c2ccc(OCCOC(=O)[C@H]3C[C@H]4C(=O)NCC(=O)N4[C@H]3c3ccc(O)cc3)cc2)[C@@]12C(=O)Nc1ccc(I)cc12,-0.223,0.826,-0.0834,0.22,0.948,0.675,0.86,1.2 (inactive),0.377,-0.54
CC(C)C[C@@H]1NC(=O)[C@H]2C[C@@H](C(=O)NCCCCCCNC(=O)CS)[C@@H](c3ccc(O)cc3)N2C1=O,-0.254,1.62,-0.0297,0.437,0.766,1.22,1.34,1.61 (inactive),0.665,-0.0296
